A selection: hits, their analogues and other compounds. The true share with any hit is near 21%.
Pf growth 48h – P. falciparum growth inhibition at 48 hours (one generation); Potency, µM (top dose mostly 28.7 µM), hits mostly inhibitors; P. falciparum luciferase growth in erythrocytes, 48 h; AID 504832; hit rate 5.9% among 310,000
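Luminescence readout; reporter = integrated firefly luciferase in P. falciparum. RBC culture at 2% hematocrit, 0.1% parasitemia final, 37 C/5% CO2; decreased signal taken as growth inhibition.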
HCMV antiviral – human cytomegalovirus inhibition; hit rate 4.5% among 410,000; HFF cells, HCMV-luciferase reporter, 72 h; hits give low values; activity change, negative = inhibition, % at 57.5 µM; in the data active means activity change below about -60%; inconclusive means no clear call, values can overlap the other calls; inactive means above about -39%
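Two-dose cell screen: HFF monolayers treated with compounds and infected with luciferase-expressing HCMV at 1 PFU/cell, 72 h at 37C, then lysed for luciferase measurement.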
Pf growth 96h – inhibits malaria parasite growth, 96 h; hit rate 6.9% among 320,000; P. falciparum luciferase reporter growth, 96 h; AID 504834; Potency, µM (top dose mostly 28.7 µM), most hits filed as inhibitors
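Erythrocytes infected with luciferase-expressing P. falciparum were dispensed at 2% hematocrit and 0.05% parasitemia (final), then incubated with compounds 96 hours at 37 C in 5% CO2. Luminescence after detection reagent addition reported growth.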
HCV inhibitor – HCV inhibition | Huh7.5.1 HCVcc-Cre infection, luciferase reporter, 44 h | Potency, µM (doses to about 41.8 µM), usual class: inhibitors | hit rate 3.4% among 340,000 | AID 651820
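Whole-lifecycle infectious HCVcc-Cre system; cells 1,000/well, compound then virus (~0.5 moi) added 4 h after plating, 44 h culture. Luciferase read 15 sec following 15 min substrate incubation, room temp.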
Shiga toxin inh – inhibitors of Shiga toxin in Vero cells; Vero cells, Shiga toxin protein synthesis inhibition reporter; inhibition, % at 38.7 µM; hit rate 9.2% among 290,000; in the data active means inhibition mostly above about 28%, no sharp cut-off; inactive means mostly below about 43%
Cycloheximide cs – counter-screen for Shiga toxin inhibitors: cycloheximide protein synthesis inhibition | cell reporter, cycloheximide protein synthesis inhibition counterscreen | max response, % | hit rate 12% among 300,000; in the data active means max response mostly above about 13%, no sharp cut-off; inactive means mostly below about 14%; further: read at 38.3 µM for the half of the compounds with a filed dose
Large screens that a line does not name were inactive. Unless noted, the call rests on the fitted dose curve; in most records, active means well fitted inhibition curve with a large enough effect; inconclusive means small, poorly fitted or top-dose-only effect, or another doubt; inactive means no such curve, though single readings can be large or run the other way.

O=C(NC(=S)Nc1cccc(NC(=S)NC(=O)c2ccccc2)c1)c1ccccc1	HCV inhibitor inconclusive (no result: Pf growth 48h, Pf growth 96h, Shiga toxin inh, Cycloheximide cs)
N#Cc1ccc(/C=N/N=C(N)N)cc1	Pf growth 48h inconclusive (no result: Pf growth 96h)
CSc1ccc(CN(C)C(=O)COc2ccc(C(=O)c3ccccc3)cc2)cc1	none
CC(=O)c1ccc2c(c1)CC1(C2)Cc2cc3c(cc2C1)C(=O)CC3 (stereo not drawn)	none (no result: Pf growth 48h, Pf growth 96h, Shiga toxin inh, Cycloheximide cs)
CCOC(=O)c1c(C)[nH]c(C(=O)OCCOc2ccccc2C)c1C	HCV inhibitor inconclusive, Shiga toxin inh 61, Cycloheximide cs 45
O=C(Nc1ccc2c(c1)OCCO2)c1cccc(Cl)c1Cl	Shiga toxin inh 93, Cycloheximide cs 43
COc1ccc(/C=N/Nc2cc(N3CCCC3)nc(N3CCCC3)n2)cc1	Pf growth 48h inconclusive, HCMV antiviral -76, Pf growth 96h inconclusive, HCV inhibitor 7.1µM
CC(=O)NC(CC(=O)OC(C)C(=O)Nc1ccc(Cl)cn1)c1ccccc1 (stereo not drawn)	none (no result: Shiga toxin inh, Cycloheximide cs)
CC1CN(C(=O)N2CCC(C(=O)NC3CCCCCC3)CC2)c2cc(Cl)ccc2O1 (stereo not drawn)	none (no result: Pf growth 48h, Pf growth 96h, HCV inhibitor, Shiga toxin inh, Cycloheximide cs)
NNc1nc2c(-c3ccc(F)cc3)nnn2c2ccccc12	HCV inhibitor inconclusive, Shiga toxin inh 129.9, Cycloheximide cs 50.7
CC(C)(C)n1cnc2cc(NCc3ccc(Br)cc3)ccc21	Shiga toxin inh 116.9, Cycloheximide cs 46.9
Cc1ccc(Cl)cc1NC(=O)c1ccc2snnc2c1	none (no result: Pf growth 48h, Pf growth 96h, HCV inhibitor, Shiga toxin inh, Cycloheximide cs)
COc1ccc(NC(=O)C(NC(=O)C2CCC(C)CC2)C(C)C)cc1 (stereo not drawn)	none (no result: Pf growth 48h, Pf growth 96h, HCV inhibitor, Shiga toxin inh, Cycloheximide cs)
O=C(Cc1ncn[nH]1)NCCc1ccccc1	Pf growth 96h 7.4µM (no result: Pf growth 48h)
CC(C)c1ccc(NCCC(=O)c2cccs2)cc1	Shiga toxin inh 140.2, Cycloheximide cs 59.6
Cn1cc(C(=O)c2ccc(Cl)cc2Cl)cc1C(=O)N/N=C(\N)COc1ccc(Cl)cc1Cl	Pf growth 48h inconclusive, HCMV antiviral inconclusive, HCV inhibitor 13µM (no result: Pf growth 96h)
N#Cc1ccc(C(=O)Nc2cc(-c3ccc(F)cc3)nn2-c2ccccc2)cc1	Pf growth 48h inconclusive, Pf growth 96h inconclusive, HCV inhibitor inconclusive (no result: Shiga toxin inh, Cycloheximide cs)
CC1CCC2(CC1)NC(=O)N(NC(=O)c1cc3ccccc3o1)C2=O (stereo not drawn)	HCMV antiviral inconclusive (no result: Shiga toxin inh, Cycloheximide cs)
NC(=S)N/N=C/c1c(O)c(Br)cc2oc3c(c12)CCCC3	Pf growth 48h 3.3µM, Pf growth 96h inconclusive
O=C(CN(CCCN1CCOCC1)C(=O)Cn1nnc(-c2ccc(F)cc2)n1)NC1CCCCC1	none
CS(=O)(=O)c1ccc(-c2sc3ccccc3c2C(=O)N2CCN(c3ccc(F)cc3)CC2)cc1	none (no result: Pf growth 48h, Pf growth 96h, Shiga toxin inh, Cycloheximide cs)
CCOC(=O)c1cc(-c2ccc(OC)cc2)n(CCC(=O)NC2CCC(C)CC2)c1C (stereo not drawn)	none (no result: Pf growth 48h, Pf growth 96h, HCV inhibitor, Shiga toxin inh, Cycloheximide cs)
Clc1cccc(-c2nc3ccc(Br)cn3c2Cc2ccsc2)c1	none (no result: Pf growth 48h, Pf growth 96h, HCV inhibitor, Shiga toxin inh, Cycloheximide cs)
Cc1ccc(N2CC(C(=O)Nc3cccc(F)c3)CC2=O)cc1 (stereo not drawn)	Pf growth 96h 2.33µM
Cc1cc(NC(=O)OC2CCCCC2)ccc1[N+](=O)[O-]	HCV inhibitor inconclusive, Shiga toxin inh 123, Cycloheximide cs 55
NC(=O)COc1ccc(/C=N/NS(=O)(=O)c2ccccc2)cc1	none
Fc1ccc(NC(=S)Nc2cccc3ccccc23)cc1	Shiga toxin inh 70, Cycloheximide cs 42
CC(=O)Nc1ccc(SCC(Cc2ccccc2)N2CCN(CC(C)C)CCC2=O)cc1 (stereo not drawn)	none (no result: Pf growth 48h, HCMV antiviral, Pf growth 96h, HCV inhibitor)
COc1ccc(C(=O)OCCN2CCOCC2)cc1	Shiga toxin inh 44, Cycloheximide cs 25
CNc1ccc(C(=O)Oc2cc(O/N=[N+](\[O-])N(C)C)c([N+](=O)[O-])cc2[N+](=O)[O-])cc1	Shiga toxin inh 72.8, Cycloheximide cs 39.5 (no result: Pf growth 48h, HCMV antiviral, Pf growth 96h, HCV inhibitor)
COc1cccc(C2=N/C(=C\N(C)C)C(=O)O2)c1	Pf growth 96h inconclusive, Cycloheximide cs 34
O=C(CSCc1ccc([N+](=O)[O-])cc1)Nc1ccc(S(=O)(=O)N2CCCCCC2)cc1	Pf growth 48h inconclusive, Pf growth 96h 10.4µM
COc1ccc(-n2c(C)c3c(OC)cccc(=O)c3c2C)cc1	Pf growth 48h inconclusive, Pf growth 96h 10.4µM
O=C(CCn1cccc1)Nc1ccc(OC(F)(F)F)cc1	Pf growth 96h inconclusive
Oc1ccc(/C=N/Nc2cc(N3CCOCC3)nc(N3CCOCC3)n2)cc1	HCV inhibitor inconclusive (no result: Pf growth 48h, Pf growth 96h, Shiga toxin inh, Cycloheximide cs)
O=C(Nc1cnc2ccccn2c1=O)c1ccc(F)cc1	Pf growth 96h 13µM, Shiga toxin inh 58, Cycloheximide cs 33
CN(c1cccnc1)c1ncnc2[nH]ncc12	none
COc1ccc(-c2[nH]ncc2CN(C)Cc2ccccn2)c(OC)c1	Pf growth 96h 13.1µM
O=C(CCC1CCCC1)NCc1cccs1	Cycloheximide cs 26
COc1cccc(NC(=O)c2ccc(N3C(=O)C4CC=C(C)CC4C3=O)cc2)c1 (stereo not drawn)	HCMV antiviral -64, Pf growth 96h 1.5µM, HCV inhibitor inconclusive
CCn1ncc(C2=NOC(C(=O)Nc3cc(OC)c(Cl)cc3OC)C2)c1C (stereo not drawn)	Pf growth 96h inconclusive
Cc1coc2c(C)c3oc(=O)c(CCC(=O)NCCC(=O)O)c(C)c3cc12	none
CN(CC(=O)NCc1ccc2c(c1)OCO2)S(=O)(=O)c1ccc(Br)s1	none (no result: Pf growth 96h)
CCOC(=O)N(C)c1c(CC)nc2c(OCc3ccc(Cl)cc3)cccn12	HCMV antiviral -89 (no result: Pf growth 48h, Pf growth 96h, HCV inhibitor, Shiga toxin inh, Cycloheximide cs)
c1ccc2c(c1)nnn2-c1ncnc2sccc12	HCV inhibitor inconclusive, Shiga toxin inh 62, Cycloheximide cs 34
CC(/C=N/NC(=O)c1nn(C)c(C)c1Br)=C\c1ccccc1	Shiga toxin inh 117, Cycloheximide cs 63
NC(N)=N/N=C/c1ccc(OCc2ccccc2)cc1	Pf growth 48h 1.5µM, HCMV antiviral -96, Pf growth 96h 1.5µM, HCV inhibitor inconclusive
COc1cccc(NC(=O)C2CC2(c2cccc(OC)c2)c2cccc(OC)c2)c1 (stereo not drawn)	Pf growth 48h inconclusive, Pf growth 96h inconclusive, HCV inhibitor inconclusive
Cc1ccc(NC(=O)CSc2nccn2-c2ccccc2)cc1	none (no result: Pf growth 48h, Pf growth 96h, HCV inhibitor, Shiga toxin inh, Cycloheximide cs)
Cc1cc(Cl)ccc1OCc1nnc2n1CCCCC2	none
COc1ccccc1-c1noc(-c2ccccc2)n1	Shiga toxin inh 89, Cycloheximide cs 49
CCCCn1c(N)c(N(CCOC)C(=O)c2cc(CC)c(C)s2)c(=O)[nH]c1=O	Pf growth 48h inconclusive (no result: Shiga toxin inh, Cycloheximide cs)
N#C/C(C(N)=O)=c1/ccc2c(c1)N1C3=C(CCCC3)CC3CCCCC31N=2 (stereo not drawn)	Pf growth 48h inconclusive, HCMV antiviral -68
Cc1ccc(-n2ncc3c2CC(C)(C)CC3NC(=O)c2ccncc2)cc1 (stereo not drawn)	Pf growth 96h inconclusive
O=C(Nc1ccccc1N1CCCC1)c1ccc(Cl)c(S(=O)(=O)N2CCOCC2)c1	Pf growth 48h 12µM, Pf growth 96h 8.3µM, HCV inhibitor inconclusive (no result: Shiga toxin inh, Cycloheximide cs)
CN1CCN(C(=O)c2cc3c(c(-c4cccc(-c5cc6ccccc6o5)c4)n2)[C@@H](CCO)N(S(=O)C(C)(C)C)C3)CC1 (stereo partly drawn)	none (no result: Pf growth 48h, Pf growth 96h, HCV inhibitor, Shiga toxin inh, Cycloheximide cs)
CCOC(=O)N1CCC(=NNc2ccnc3cc(Cl)ccc23)CC1	Pf growth 48h inconclusive, Pf growth 96h 2.62µM, HCV inhibitor inconclusive

Source: PubChem (National Center for Advancing Translational Sciences (NCATS))
